According to paper PMC11006913:
Changes are numbered by the printed parent chain.

What was measured:
Assay in all cases: PBM; 200 nM protein, PBS
Details in all cases: dsDNA, one strand shown
VENTX [1] = target: T1, VENTX (Homo sapiens, UniProt O95231 78-163, R121Q)
T1 sequence: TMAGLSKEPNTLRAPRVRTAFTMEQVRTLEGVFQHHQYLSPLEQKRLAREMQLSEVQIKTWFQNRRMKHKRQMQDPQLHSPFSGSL

HOXC9 [2] = target: HOXC9 (Homo sapiens, UniProt P31274 178-260, K195R)
VENTX [3] = target: T2, VENTX (Homo sapiens, UniProt O95231 78-163)
T2 sequence: T1 sequence with Q44R

VENTX [4] = target: T3, VENTX (Homo sapiens, UniProt O95231 78-163, Y115F)
T3 sequence: T1 sequence with Y38F, Q44R

HOXC9 [5] = target: HOXC9 (Homo sapiens, UniProt P31274 178-260)
ALX1 [6] = target: ALX1 (Homo sapiens, UniProt Q15699 118-204, L144V)
HOXC9 [7] = target: HOXC9 (Homo sapiens, UniProt P31274 178-260, R193K)
ALX1 [8] = target: ALX1 (Homo sapiens, UniProt Q15699 118-204, L144R)
HOXC9 [9] = target: HOXC9 (Homo sapiens, UniProt P31274 178-260, R222W)
ALX1 [10] = target: ALX1 (Homo sapiens, UniProt Q15699 118-204)
SIX6 [11] = target: T4, SIX6 (Homo sapiens, UniProt O95475 114-200, L167I)
T4 sequence: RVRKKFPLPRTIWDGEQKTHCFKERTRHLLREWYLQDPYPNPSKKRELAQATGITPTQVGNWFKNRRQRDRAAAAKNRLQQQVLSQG

SIX6 [12] = target: T5, SIX6 (Homo sapiens, UniProt O95475 114-200, L143V)
T5 sequence: T4 sequence with L30V, I54L

SIX6 [13] = target: T6, SIX6 (Homo sapiens, UniProt O95475 114-200, H141N)
T6 sequence: T4 sequence with H28N, I54L

SIX6 [14] = target: T7, SIX6 (Homo sapiens, UniProt O95475 114-200, T165P)
T7 sequence: T4 sequence with T52P, I54L

SIX6 [15] = target: T8, SIX6 (Homo sapiens, UniProt O95475 114-200, L167M)
T8 sequence: T4 sequence with I54M

SIX6 [16] = target: T9, SIX6 (Homo sapiens, UniProt O95475 114-200, L143M)
T9 sequence: T4 sequence with L30M, I54L

SIX6 [17] = target: T10, SIX6 (Homo sapiens, UniProt O95475 114-200, L143I)
T10 sequence: T4 sequence with L30I, I54L

SIX6 [18] = target: T11, SIX6 (Homo sapiens, UniProt O95475 114-200, T165G)
T11 sequence: T4 sequence with T52G, I54L

SIX6 [19] = target: T12, SIX6 (Homo sapiens, UniProt O95475 114-200, T139Q)
T12 sequence: T4 sequence with T26Q, I54L

SIX6 [20] = target: T13, SIX6 (Homo sapiens, UniProt O95475 114-200, T165A)
T13 sequence: T4 sequence with T52A, I54L

SIX6 [21] = target: T14, SIX6 (Homo sapiens, UniProt O95475 114-200, L167V)
T14 sequence: T4 sequence with I54V

SIX6 [22] = target: T15, SIX6 (Homo sapiens, UniProt O95475 114-200)
T15 sequence: T4 sequence with I54L

SIX6 [23] = target: T16, SIX6 (Homo sapiens, UniProt O95475 114-200, T165I)
T16 sequence: T4 sequence with T52I, I54L

HOXB9 [24] = target: HOXB9 (Homo sapiens, UniProt P17482 171-250, T197M)
ALX4 [25] = target: ALX4 (Homo sapiens, UniProt Q9H161 200-286)
ALX4 [26] = target: ALX4 (Homo sapiens, UniProt Q9H161 200-286, Q225E)
HOXA2 [27] = target: HOXA2 (Homo sapiens, UniProt O43364 129-215, R185T)
HOXB9 [28] = target: HOXB9 (Homo sapiens, UniProt P17482 171-250)
HOXA2 [29] = target: HOXA2 (Homo sapiens, UniProt O43364 129-215, R185K)
VAX1 [30] = target: VAX1 (Homo sapiens, UniProt Q5SQQ9 86-172)
HOXB9 [31] = target: HOXB9 (Homo sapiens, UniProt P17482 171-250, R186Q)
VAX1 [32] = target: VAX1 (Homo sapiens, UniProt Q5SQQ9 86-172, T142I)
HOXA2 [33] = target: HOXA2 (Homo sapiens, UniProt O43364 129-215, Y150S)
HOXA2 [34] = target: HOXA2 (Homo sapiens, UniProt O43364 129-215)
VAX1 [35] = target: VAX1 (Homo sapiens, UniProt Q5SQQ9 86-172, K157R)
Chain of VAX1 (Homo sapiens, UniProt Q5SQQ9 86-172, K157R) (Q5SQQ9 86-172 K157R): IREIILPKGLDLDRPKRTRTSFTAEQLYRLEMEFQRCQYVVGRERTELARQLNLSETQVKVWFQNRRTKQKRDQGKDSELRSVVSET

Chain of HOXC9 (Homo sapiens, UniProt P31274 178-260, R222W) (P31274 178-260 R222W): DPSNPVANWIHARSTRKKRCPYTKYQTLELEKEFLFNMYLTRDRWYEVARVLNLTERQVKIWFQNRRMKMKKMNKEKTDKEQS
Chain of HOXC9 (Homo sapiens, UniProt P31274 178-260, K195R) (P31274 178-260 K195R): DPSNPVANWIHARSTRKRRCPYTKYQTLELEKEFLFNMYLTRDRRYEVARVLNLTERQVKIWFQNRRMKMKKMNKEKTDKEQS
Chain of HOXC9 (Homo sapiens, UniProt P31274 178-260) (P31274 178-260): as the sequence (P31274 178-260 R222W) above, with W45R counted along it
Chain of HOXC9 (Homo sapiens, UniProt P31274 178-260, R193K) (P31274 178-260 R193K): as the sequence (P31274 178-260 R222W) above, with R16K, W45R counted along it
Chain of HOXA2 (Homo sapiens, UniProt O43364 129-215, R185K) (O43364 129-215 R185K): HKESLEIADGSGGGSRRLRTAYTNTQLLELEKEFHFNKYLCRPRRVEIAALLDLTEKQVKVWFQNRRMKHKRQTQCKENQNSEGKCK
Chain of HOXA2 (Homo sapiens, UniProt O43364 129-215, Y150S) (O43364 129-215 Y150S): as the sequence (O43364 129-215 R185K) above, with Y22S, K57R counted along it
Chain of ALX1 (Homo sapiens, UniProt Q15699 118-204, L144V) (Q15699 118-204 L144V): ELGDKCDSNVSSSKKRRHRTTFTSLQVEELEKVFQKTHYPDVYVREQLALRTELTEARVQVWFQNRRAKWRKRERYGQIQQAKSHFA
Chain of VAX1 (Homo sapiens, UniProt Q5SQQ9 86-172, T142I) (Q5SQQ9 86-172 T142I): as the sequence (Q5SQQ9 86-172 K157R) above, with T57I, R72K counted along it
Chain of HOXB9 (Homo sapiens, UniProt P17482 171-250) (P17482 171-250): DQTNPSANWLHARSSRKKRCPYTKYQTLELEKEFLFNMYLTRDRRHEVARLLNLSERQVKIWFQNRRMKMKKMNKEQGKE
Chain of ALX1 (Homo sapiens, UniProt Q15699 118-204, L144R) (Q15699 118-204 L144R): as the sequence (Q15699 118-204 L144V) above, with V27R counted along it
Chain of ALX1 (Homo sapiens, UniProt Q15699 118-204) (Q15699 118-204): as the sequence (Q15699 118-204 L144V) above, with V27L counted along it
Chain of HOXA2 (Homo sapiens, UniProt O43364 129-215, R185T) (O43364 129-215 R185T): as the sequence (O43364 129-215 R185K) above, with K57T counted along it
Chain of ALX4 (Homo sapiens, UniProt Q9H161 200-286, Q225E) (Q9H161 200-286 Q225E): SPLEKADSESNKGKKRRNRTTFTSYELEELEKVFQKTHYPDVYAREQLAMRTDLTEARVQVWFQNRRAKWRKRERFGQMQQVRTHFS
Chain of ALX4 (Homo sapiens, UniProt Q9H161 200-286) (Q9H161 200-286): as the sequence (Q9H161 200-286 Q225E) above, with E26Q counted along it
Chain of VAX1 (Homo sapiens, UniProt Q5SQQ9 86-172) (Q5SQQ9 86-172): as the sequence (Q5SQQ9 86-172 K157R) above, with R72K counted along it
Chain of HOXA2 (Homo sapiens, UniProt O43364 129-215) (O43364 129-215): as the sequence (O43364 129-215 R185K) above, with K57R counted along it
Chain of HOXB9 (Homo sapiens, UniProt P17482 171-250, T197M) (P17482 171-250 T197M): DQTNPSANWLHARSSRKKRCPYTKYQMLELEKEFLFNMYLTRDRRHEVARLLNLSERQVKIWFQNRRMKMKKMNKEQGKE
Chain of HOXB9 (Homo sapiens, UniProt P17482 171-250, R186Q) (P17482 171-250 R186Q): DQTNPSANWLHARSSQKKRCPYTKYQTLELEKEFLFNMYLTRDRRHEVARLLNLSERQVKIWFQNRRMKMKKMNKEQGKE

For CTAATGGA, the binding signal (VENTX [1]) was 11.7 upbm affinity estimate (log intensity, higher = more binding, comparable within an allelic series).

With CCCCCTGA the binding signal (VENTX [1]) was 7.9 upbm affinity estimate (log intensity, higher = more binding, comparable within an allelic series), the binding signal (HOXC9 [2]) was 9.31 upbm affinity estimate (log intensity, higher = more binding, comparable within an allelic series) and the binding signal (VENTX [3]) was 7.95 upbm affinity estimate (log intensity, higher = more binding, comparable within an allelic series). The binding signal (VENTX [4]) was 7.94 upbm affinity estimate (log intensity, higher = more binding, comparable within an allelic series), the binding signal (HOXC9 [5]) was 9.4 upbm affinity estimate (log intensity, higher = more binding, comparable within an allelic series) and the binding signal (ALX1 [6]) was 6.45 upbm affinity estimate (log intensity, higher = more binding, comparable within an allelic series). The binding signal (HOXC9 [7]) was 9.32 upbm affinity estimate (log intensity, higher = more binding, comparable within an allelic series), the binding signal (ALX1 [8]) was 6.47 upbm affinity estimate (log intensity, higher = more binding, comparable within an allelic series) and the binding signal (HOXC9 [9]) was 9.33 upbm affinity estimate (log intensity, higher = more binding, comparable within an allelic series). For the same sequence, the binding signal (ALX1 [10]) was 6.49 upbm affinity estimate (log intensity, higher = more binding, comparable within an allelic series).

With ACTCGTTA the binding signal (VENTX [1]) was 9.91 upbm affinity estimate (log intensity, higher = more binding, comparable within an allelic series).

In the case of ATGATATG, the binding signal (VENTX [1]) is reported as 9.57 upbm affinity estimate (log intensity, higher = more binding, comparable within an allelic series), the binding signal (SIX6 [11]) is reported as 11.3 upbm affinity estimate (log intensity, higher = more binding, comparable within an allelic series) and the binding signal (VENTX [3]) is reported as 9.91 upbm affinity estimate (log intensity, higher = more binding, comparable within an allelic series). The binding signal (SIX6 [12]) was 10.4 upbm affinity estimate (log intensity, higher = more binding, comparable within an allelic series), the binding signal (SIX6 [13]) was 11.3 upbm affinity estimate (log intensity, higher = more binding, comparable within an allelic series) and the binding signal (SIX6 [14]) was 9.99 upbm affinity estimate (log intensity, higher = more binding, comparable within an allelic series). For the same sequence, the binding signal (SIX6 [15]) was 10.7 upbm affinity estimate (log intensity, higher = more binding, comparable within an allelic series), the binding signal (SIX6 [16]) was 11.1 upbm affinity estimate (log intensity, higher = more binding, comparable within an allelic series) and the binding signal (SIX6 [17]) was 10.5 upbm affinity estimate (log intensity, higher = more binding, comparable within an allelic series). The binding signal (SIX6 [18]) was 11.4 upbm affinity estimate (log intensity, higher = more binding, comparable within an allelic series), the binding signal (SIX6 [19]) was 11.3 upbm affinity estimate (log intensity, higher = more binding, comparable within an allelic series) and the binding signal (SIX6 [20]) was 11.2 upbm affinity estimate (log intensity, higher = more binding, comparable within an allelic series). The binding signal (SIX6 [21]) was 11.1 upbm affinity estimate (log intensity, higher = more binding, comparable within an allelic series), the binding signal (SIX6 [22]) was 11.1 upbm affinity estimate (log intensity, higher = more binding, comparable within an allelic series) and the binding signal (SIX6 [23]) was 11.1 upbm affinity estimate (log intensity, higher = more binding, comparable within an allelic series).

For CACGGGGG, the binding signal (VENTX [1]) was 7.84 upbm affinity estimate (log intensity, higher = more binding, comparable within an allelic series), the binding signal (HOXB9 [24]) was 8.4 upbm affinity estimate (log intensity, higher = more binding, comparable within an allelic series) and the binding signal (VENTX [3]) was 7.81 upbm affinity estimate (log intensity, higher = more binding, comparable within an allelic series). For the same sequence, the binding signal (ALX4 [25]) was 7.67 upbm affinity estimate (log intensity, higher = more binding, comparable within an allelic series), the binding signal (VENTX [4]) was 7.86 upbm affinity estimate (log intensity, higher = more binding, comparable within an allelic series) and the binding signal (ALX4 [26]) was 7.96 upbm affinity estimate (log intensity, higher = more binding, comparable within an allelic series). For the same sequence, the binding signal (HOXA2 [27]) was 7.01 upbm affinity estimate (log intensity, higher = more binding, comparable within an allelic series), the binding signal (HOXB9 [28]) was 8.3 upbm affinity estimate (log intensity, higher = more binding, comparable within an allelic series) and the binding signal (HOXA2 [29]) was 10.1 upbm affinity estimate (log intensity, higher = more binding, comparable within an allelic series). For the same sequence, the binding signal (VAX1 [30]) was 7.17 upbm affinity estimate (log intensity, higher = more binding, comparable within an allelic series), the binding signal (HOXB9 [31]) was 8.26 upbm affinity estimate (log intensity, higher = more binding, comparable within an allelic series) and the binding signal (VAX1 [32]) was 7.14 upbm affinity estimate (log intensity, higher = more binding, comparable within an allelic series). For the same sequence, the binding signal (HOXA2 [33]) was 10.4 upbm affinity estimate (log intensity, higher = more binding, comparable within an allelic series), the binding signal (HOXA2 [34]) was 7.04 upbm affinity estimate (log intensity, higher = more binding, comparable within an allelic series) and the binding signal (VAX1 [35]) was 7.08 upbm affinity estimate (log intensity, higher = more binding, comparable within an allelic series).

For CCGTCCGC, the binding signal (VENTX [1]) was 7.99 upbm affinity estimate (log intensity, higher = more binding, comparable within an allelic series), the binding signal (HOXC9 [2]) was 9.35 upbm affinity estimate (log intensity, higher = more binding, comparable within an allelic series) and the binding signal (VENTX [3]) was 8.02 upbm affinity estimate (log intensity, higher = more binding, comparable within an allelic series). The binding signal (VENTX [4]) was 7.93 upbm affinity estimate (log intensity, higher = more binding, comparable within an allelic series), the binding signal (HOXC9 [5]) was 9.48 upbm affinity estimate (log intensity, higher = more binding, comparable within an allelic series) and the binding signal (HOXC9 [7]) was 9.36 upbm affinity estimate (log intensity, higher = more binding, comparable within an allelic series). The binding signal (HOXC9 [9]) was 9.54 upbm affinity estimate (log intensity, higher = more binding, comparable within an allelic series).
